4-MU autofl: compound fluoresces in the 4-MU spectral region | max dye-equivalent concentration, M | hit rate 11% among 59,000 | compound autofluorescence, 340/450 nm, 4-MU equivalents; stronger effect = higher value; in the data active = max dye-equivalent concentration above about 10 nM; inconclusive = mostly about 1.1 nM to 9.6 nM
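Compounds in 100 mM Tris, pH 8.0, sat 15 min at room temperature before fluorescence was read at 340 nm excitation/450 nm emission; a per-plate six-point 4-MU standard curve converted signals to dye-equivalent concentration at each compound concentration.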
HADH2 inh: inhibitors of human HADH2 dehydrogenase; recombinant HADH2, NADH fluorescence, beta-hydroxybutyryl-CoA; Q99714; Potency, µM (top dose mostly 57.1 µM), most hits filed as inhibitors; hit rate 3.4% among 73,000; also: nearly all actives have a fitted effect of over 60% in size
Target sequence (Q99714 whole entry, looked up, one chain of several): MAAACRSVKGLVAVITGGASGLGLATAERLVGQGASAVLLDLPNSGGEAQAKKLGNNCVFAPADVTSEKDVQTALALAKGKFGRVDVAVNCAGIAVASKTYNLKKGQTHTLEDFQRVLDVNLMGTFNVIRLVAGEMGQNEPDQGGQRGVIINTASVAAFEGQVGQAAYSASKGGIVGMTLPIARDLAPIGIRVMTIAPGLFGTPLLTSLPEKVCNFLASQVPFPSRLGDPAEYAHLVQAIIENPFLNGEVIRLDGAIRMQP
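Buffer 100 mM Tris-HCl pH 9.0/0.01% Tween-20; HADH2 20 nM; NAD+ 1 mM; beta-hydroxybutyryl-CoA 90 uM (all final). 15 min cpd preincubation, RT.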
HSD17B inhib: HSD17B dehydrogenase inhibition; hit rate 7.6% among 75,000; Potency, µM (titrated, usually from 57.1 µM), hits mostly inhibitors; recombinant HSD17B10, NADH fluorescence kinetic;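 also: the protocol describes HADH2 (HSD17B10) and not the HSD17B4 of the title; nearly all actives have a fitted effect of over 70% in size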
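20 nM HADH2, pH 9.0 Tris/Tween; cpd preinc 15 min RT; start w/ 1 mM NAD+ + 90 uM b-hydroxybutyryl-CoA; kinetic fluor ex360/em450 q30s x 4 min; delta last-first.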
AID923: qHTS Assay for Allosteric/Competitive Inhibitors of Caspase-1: Spectroscopic Profiling in AFC Spectral Region; compound fluorescence, AFC spectral region (405/520 nm); Potency, µM (series often up to 57.5 µM), hits mostly activators; hit rate 1.1% among 75,000; AID 923, 2007
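Titrations up to 57 uM read every 20 sec for 3 min (405/520 nm) with 50 nM caspase 1 and 5 uM Ac-WEHD-AFC, pH 7.5 HEPES buffer. Fluorescence-vs-time intercept gave baseline, scaled against on-plate AFC standard.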
A350 fluor: compounds fluorescent in Alexa 350 spectral region; Compound autofluorescence, 340/450 nm, Alexa 350 dye-equivalents; stronger effect = higher value; max dye-equivalent concentration, M; hit rate 11% among 59,000; AID 590; in the data active = max dye-equivalent concentration above about 10 nM; inconclusive = mostly about 1.1 nM to 9.6 nM
CRE Fsk mod: alters forskolin-stimulated CRE reporter signaling in CHO cells; AID 662; CHO CRE-bla reporter (cAMP response element driving beta-lactamase), forskolin EC10, beta-lactamase ratio; Potency, µM (doses to about 38.2 µM), actives largely listed as activators; hit rate 2.5% among 71,000; active = well fitted activation curve with a large enough effect in the signal ratio, with a control signal flat, not every such curve was filed as active; inconclusive = small, poorly fitted or top-dose-only effect, or effect the other way, or a change in a side signal; the % refers to the signal ratio
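Cells were plated overnight at 37 °C, exposed to compound titrations plus EC10 NKH 477 for 3 h, then given CCF4 dye for 2 h at room temperature. Blue/green (460/530 nm) ratio was converted to %Activity and AC50 values calculated.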
Of the large screens only hits and unclear results are named; the others gave an inactive call. Sampled rows, rich in hits. Any-hit rate of the full collection: about 14%. Unless noted, calls follow the shape of the dose curve; as a rule, active = well fitted curve in the direction sought with a large enough effect; inconclusive = small, poorly fitted or top-dose-only effect, or another doubt; inactive = no such curve, though single readings can be large; an effect the other way counts as inactive or inconclusive.

Cc1ccc(-c2cc(C(=O)N3CCOCC3)c3ccccc3n2)cc1	4-MU autofl inconclusive, HADH2 inh inconclusive, HSD17B inhib 25µM, A350 fluor inconclusive, CRE Fsk mod inconclusive
C/C(=C1\SC(N2CCOCC2)=NC1=O)c1ccc(C)cc1	none
COc1ccc(-n2c3c(cc(C(=O)NC4CCSC4=O)c2=O)C(=O)CC(C)(C)C3)cc1 (configuration not stated)	HSD17B inhib inconclusive, CRE Fsk mod inconclusive (no result: 4-MU autofl, A350 fluor)
Cc1nc(NC(C)c2ccccc2)c2oc3ccccc3c2n1 (configuration not stated)	4-MU autofl inconclusive, A350 fluor inconclusive, CRE Fsk mod inconclusive
Cc1cnc(CNc2ncnc3ccc(-c4ccoc4)cc23)cn1	4-MU autofl 5.1e-08M, HADH2 inh inconclusive, HSD17B inhib inconclusive, A350 fluor 5.3e-08M, CRE Fsk mod inconclusive
COc1ccc(-c2nnc3ccc(SCC(=O)N4CCN(c5ccccc5)CC4)nn23)cc1	4-MU autofl 1.3e-08M, HADH2 inh inconclusive, A350 fluor 1.72e-08M
O=C(CN1CCN(C2CCCCC2)CC1)c1ccc2cc[nH]c2c1	HADH2 inh inconclusive, HSD17B inhib 31.6µM (no result: 4-MU autofl, A350 fluor)
CC(=O)Nc1c(I)c(C(=O)N[C@H]2[C@@H](O)[C@H](O)[C@H](CO)O[C@@H]2O)c(I)c(N(C)C(C)=O)c1I	none
COc1cc2c(cc1OC)/C(=C/C#N)NC(C)(C)C2	4-MU autofl 2.6e-08M, A350 fluor 2.7e-08M, CRE Fsk mod 2µM
CCN1/C(=C/C(C)=O)Sc2ccc(OC)cc21	4-MU autofl 1.14e-08M, HADH2 inh inconclusive, A350 fluor 1.42e-08M
C=CCN1C(=O)C(O)(CC(=O)c2ccc(N)cc2)c2ccccc21 (configuration not stated)	none (no result: 4-MU autofl, A350 fluor)
CN(C)Cc1cc(CCNC(=O)c2ccc(Cl)cc2)ccc1O	none
O=C(Nc1ccccc1OC(F)F)c1ccc(Br)o1	A350 fluor inconclusive
N#Cc1c(N)sc(=S)c2c1CCCC2	4-MU autofl inconclusive, HSD17B inhib 25µM, A350 fluor 1.4e-08M
Nc1nnc(Cc2ccc(Cl)c(Cl)c2)s1	none (no result: HADH2 inh, HSD17B inhib, AID923, CRE Fsk mod)
CCC1(C)Cc2c(C#N)c(N)sc(=S)c2CO1 (configuration not stated)	4-MU autofl 2.3e-08M, A350 fluor 2.8e-08M (no result: HADH2 inh, HSD17B inhib, AID923, CRE Fsk mod)
COC(=O)c1cccc(NC(=O)C2COc3ccccc3O2)c1C (configuration not stated)	none (no result: 4-MU autofl, A350 fluor, CRE Fsk mod)
CC(C)CO/N=C1/C[C@@H](O)[C@@H](O)[C@@H]2[C@@H]3C(=O)N(C[C@@H]4CCCO4)C(=O)[C@H]3CC[C@H]12	HADH2 inh inconclusive (no result: 4-MU autofl, A350 fluor, CRE Fsk mod)
Cc1ccc(S(=O)(=O)N(CC(=O)O)c2cccc(Cl)c2)cc1	none (no result: 4-MU autofl, A350 fluor, CRE Fsk mod)
CCCCOc1ncnc2c1[nH]c1ccccc12	HSD17B inhib 7.9µM, A350 fluor inconclusive
Fc1cccc(Cl)c1-c1nnc2ccc(N3CCOCC3)nn12	CRE Fsk mod 12.6µM
CN(C)c1ccc(C2(c3ccc(N(C)C)cc3)OC(=O)c3cc(N(C)C)ccc32)cc1	HADH2 inh 7.9µM, HSD17B inhib 32µM, CRE Fsk mod inconclusive (no result: 4-MU autofl, A350 fluor)
Cn1c(CN2CCOCC2)nnc1SCC(=O)Nc1ccc2c(c1)OCCO2	none
COc1cccc(-c2nc(CS(=O)CC(=O)NC3CC3)c(C)o2)c1 (configuration not stated)	none (no result: 4-MU autofl, A350 fluor)
COc1ccccc1-c1cc(NCc2ccccc2)ncn1	HSD17B inhib inconclusive, CRE Fsk mod inconclusive
N#Cc1ccc(-c2ccc(OCC(O)Cn3nnc4ccccc43)cc2)cc1 (configuration not stated)	none (no result: HADH2 inh, HSD17B inhib, AID923, CRE Fsk mod)
CC1(C)CC(NC(=O)c2coc(=O)c(Br)c2)CC(C)(C)N1	4-MU autofl 5e-07M, HADH2 inh inconclusive, HSD17B inhib 32µM, A350 fluor 6.6e-07M
CNC(=O)C1CC(=O)N(c2ccc(C)cc2)C1 (configuration not stated)	none (no result: 4-MU autofl, A350 fluor)
CN(CCCNC(=O)c1ccc(N2CCCC2=O)cc1)c1ccccc1	none
CC(/C=C/C=C(C)/C=C/C(=O)O)=C\C=C\C=C(C)\C=C\C=C(C)\C=C\C(=O)O	HSD17B inhib 25.1µM, CRE Fsk mod inconclusive (no result: 4-MU autofl, A350 fluor)
CCOC(=O)CSc1ccc2nnc(-c3cccs3)n2n1	HADH2 inh inconclusive, CRE Fsk mod 3.98µM (no result: 4-MU autofl, A350 fluor)
